According to the supplement of paper PMC8975748:
Counter-ions that a name gives are not always drawn. ± gives the standard deviation of the averaged measurements.

tested on: Saccharomyces cerevisiae BY4741 SeMeCo community; experiment: mean cell size (pixel area) (pixels); higher = larger cells; conditions: 10 µM; 24 h; SM minimal medium
In short: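 A fluorescent Saccharomyces cerevisiae BY4741 community carrying four plasmids was used, with each plasmid complementing one auxotrophy and bearing a fluorescent marker. An overnight preculture at OD600 = 1.0 was diluted to OD600 = 0.3, and 70 µl went into 384-well plates acoustically predosed with drug (final 10 µM) in SM medium for 24 h. After paraformaldehyde fixation, cells were imaged by automated confocal microscopy and analysed in Harmony, giving the mean cell pixel area per well. Each value is the average of 3 replicates. Same SeMeCo high-content imaging drug screen: Selleck FDA-approved drugs at 10 µM, 24 h in SM medium, 384-well plates, 3 replicates.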

Row | SMILES | mean cell size
1 | NS(=O)(=O)Cc1noc2ccccc12 [Zonisamide] | 12.4 ± 0.24
2 | c1ccc(-c2ccc(C(c3ccccc3)n3ccnc3)cc2)cc1 (stereo not given) [Bifonazole] | 12.65 ± 0.082
3 | COC(=O)C1=C(C)NC(C)=C(C(=O)OC(C)(C)CN(C)CCC(c2ccccc2)c2ccccc2)C1c1cccc([N+](=O)[O-])c1 (stereo not given) [Lercanidipine hydrochloride] | 12.3 ± 0.19
4 | O=c1n(CCCN2CCN(c3cccc(Cl)c3)CC2)nc2ccccn12 [Trazodone HCl] | 12.6 ± 0.15
5 | Cn1c(=O)c2[nH]cnc2n(C)c1=O [Aminophylline] | 12.5 ± 0.19
6 | Cc1cccc(C)c1NC(=O)C1CCCCN1C (stereo not given) [Mepivacaine] | 12.2 ± 0.28
7 | O=C1N=C(O)NC1(c1ccccc1)c1ccccc1 [Phenytoin Sodium] | 12.527 ± 0.0075
8 | CC1CCc2c(N3CCC(O)CC3)c(F)cc3c(=O)c(C(=O)O)cn1c23 (stereo not given) [Nadifloxacin] | 12.6 ± 0.13
9 | Nc1ccc(S(N)(=O)=O)cc1 [Sulfanilamide] | 12.4 ± 0.23
10 | COCCCOc1ccnc(C[S+]([O-])c2nc3ccccc3[nH]2)c1C (stereo not given) [Rabeprazole] | 12.5 ± 0.21
11 | CC[C@H](c1ccc(O)cc1)[C@@H](CC)c1ccc(O)cc1 [Hexestrol] | 12.7 ± 0.21
12 | CCOc1ccc2nc3cc(N)ccc3c(N)c2c1 [Ethacridine lactate monohydrate] | 12.86 ± 0.11
13 | COc1ccc(C2CNC(=O)C2)cc1OC1CCCC1 (stereo not given) [Rolipram] | 12.4 ± 0.3
14 | O=S1(=O)CCN(CN2CCS(=O)(=O)NC2)CN1 [Taurolidine] | 12.5 ± 0.25
15 | CCCN(CCc1cccs1)[C@H]1CCc2c(O)cccc2C1 [Rotigotine] | 12.6 ± 0.31
16 | CCn1cc(C(=O)O)c(=O)c2cc(F)c(N3CCNC(C)C3)c(F)c21 (stereo not given) [Lomefloxacin HCl] | 12.1 ± 0.14
17 | O=C1Nc2ccccc2C1=O [Isatin] | 12.3 ± 0.17
18 | CCN[C@@H]1C[C@H](N)[C@@H](O[C@H]2OC(CN)=CC[C@H]2N)[C@H](O)[C@H]1O[C@H]1OC[C@](C)(O)[C@H](NC)[C@H]1O [Netilmicin Sulfate] | 12.1 ± 0.17
19 | COc1cc(C(C)=O)ccc1OCCCN1CCC(c2noc3cc(F)ccc23)CC1 [Iloperidone] | 12.4 ± 0.16
20 | CCOC(=O)C1=C(COCCN)NC(C)=C(C(=O)OC)C1c1ccccc1Cl (stereo not given) [Amlodipine] | 13 ± 0.37

Row | SMILES | mean cell size
21 | CC(C(=O)O)c1ccc2c(c1)CC(=O)c1ccccc1S2 (stereo not given) [Zaltoprofen] | 12.82 ± 0.12
22 | CN1C2CCC1CC(OC(=O)C(O)c1ccccc1)C2 (stereo not given) [Homatropine Bromide] | 12.31 ± 0.032
23 | CCCCCOc1ccc(-c2cc(-c3ccc(C(=O)N[C@H]4C[C@@H](O)[C@@H](O)NC(=O)[C@@H]5[C@@H](O)[C@@H](C)CN5C(=O)[C@H]([C@H](O)CC(N)=O)NC(=O)[C@H]([C@H](O)[C@@H](O)c5ccc(O)c(OS(=O)(=O)O)c5)NC(=O)[C@@H]5C[C@@H](O)CN5C(=O)[C@H]([C@@H](C)O)NC4=O)cc3)no2)cc1 [Micafungin Sodium] | 12.4 ± 0.26
24 | CN1CCN(CCCN2c3ccccc3Sc3ccc(C(F)(F)F)cc32)CC1 [Trifluoperazine 2HCl] | 12.1 ± 0.41
25 | CCCCOc1cc(C(=O)NCCN(CC)CC)c2ccccc2n1 [Dibucaine HCl] | 12.3 ± 0.24
26 | CC(=O)N1CCN(c2ccc(OCC3COC(Cn4ccnc4)(c4ccc(Cl)cc4Cl)O3)cc2)CC1 (stereo not given) [Ketoconazole] | 11.9 ± 0.21
27 | C[C@]1(Cn2ccnn2)[C@H](C(=O)O)N2C(=O)C[C@H]2S1(=O)=O [Tazobactam] | 12.4 ± 0.26
28 | O=C(O)Cc1ccccc1Nc1c(Cl)cccc1Cl [Diclofenac Sodium] | 12.7 ± 0.18
29 | C[C@H]1COc2c(N3CCN(C)CC3)c(F)cc3c(=O)c(C(=O)O)cn1c23 [Levofloxacin] | 12.4 ± 0.19
30 | NC[C@H]1O[C@H](O[C@H]2[C@H](O)[C@@H](O[C@H]3O[C@H](CO)[C@@H](O)[C@H](N)[C@H]3O)[C@H](N)C[C@@H]2N)[C@H](O)[C@@H](O)[C@@H]1O [Kanamycin sulfate] | 11.9 ± 0.26
31 | CO[C@@H]1[C@@H](OC(N)=O)[C@@H](O)[C@H](Oc2ccc3c(O)c(NC(=O)c4ccc(O)c(CC=C(C)C)c4)c(=O)oc3c2C)OC1(C)C [Novobiocin Sodium] | 12.7 ± 0.19
32 | CCCCCCCN(CC)CCCC(O)c1ccc(NS(C)(=O)=O)cc1 (stereo not given) [Ibutilide Fumarate] | 12.5 ± 0.2
33 | CC[C@@]1(O)C(=O)OCc2c1cc1n(c2=O)Cc2cc3cc(O)ccc3nc2-1 [Hydroxy Camptothecine] | 12.5 ± 0.14
34 | CO/N=C(/C(=O)N[C@@H]1C(=O)N2C(C(=O)OCOC(=O)C(C)(C)C)=C(C)CS[C@H]12)c1csc(N)n1 [Cefetamet pivoxil hydrochloride] | 12.46 ± 0.1
35 | CNC1CCCN(c2c(F)cc3c(=O)c(C(=O)O)cn(C4CC4)c3c2OC)C1 (stereo not given) [Balofloxacin] | 12.32 ± 0.029
36 | CCC(=O)O[C@@H]1CC(=O)O[C@H](C)C/C=C/C=C/[C@H](O)[C@H](C)C[C@H](CC=O)[C@H](O[C@@H]2O[C@H](C)[C@@H](O[C@H]3C[C@@](C)(O)[C@@H](OC(=O)CC)[C@H](C)O3)[C@H](N(C)C)[C@H]2O)[C@H]1OC [Midecamycin] | 12.33 ± 0.1
37 | COCCOC(=O)C1=C(C)NC(C)=C(C(=O)OC(C)C)C1c1cccc([N+](=O)[O-])c1 (stereo not given) [Nimodipine] | 12.31 ± 0.09
38 | CCCCN1CCCC[C@H]1C(=O)Nc1c(C)cccc1C [Levobupivacaine HCl] | 12.4 ± 0.15
39 | C[C@@H]1CC(=O)NN=C1c1ccc(NN=C(C#N)C#N)cc1 [Levosimendan] | 12.5 ± 0.19
40 | CC(c1cc2ccccc2s1)N(O)C(N)=O (stereo not given) [Zileuton] | 12.6 ± 0.19
